One assay concerns Klebsiella pneumoniae. Conditions: Concentration 32 ug.mL-1;; ASSAY_TEST Inhibition of Bacterial Growth; detection method Absorption (OD600); MEDIA CAMHB; plate type 384well; NBS; CORNING #3640; time 18 hr.
The next assay deals with Candida albicans. As to conditions: Concentration 32 ug.mL-1; ASSAY_TEST Inhibition of Fungal Growth; detection method Absorption (OD530).
A further assay concerns Cryptococcus neoformans. Conditions: Concentration 32 ug.mL-1; ASSAY_TEST Inhibition of Fungal Growth; detection method Resazurin; Absorption (OD600-OD570); plate type 384well; NBS; CORNING #3640. On the technique in general: The colour change of resazurin is a common sign of viable cells or microbes.

Experimental findings from ChEMBL document CHEMBL4513146, “CO-ADD screening of Karazin Kharkiv National University (Ukraine) compounds” are described below.

Results with a measured potency or affinity are listed apart.

For the compound `Cc1ccc(-c2ccc3nnc(CCC(=O)N4CCN(C(=O)c5ccco5)CC4)n3n2)cc1C`, the Inhibition (as a rule, the change of the read-out against control, counted positive when it falls) is recorded as 19.25% in the assay on Klebsiella pneumoniae, 2.04% in the assay with Candida albicans and -14.25% in the assay on Cryptococcus neoformans.

In the case of `CC(C)(C)Sc1ccc2nn(CC(=O)Nc3ccccc3C(F)(F)F)c(=O)n2n1`, the Inhibition in the assay with Klebsiella pneumoniae is listed as 13.7%; with Candida albicans it was 0.56%; in the assay on Cryptococcus neoformans, -20.81%.

In the case of `COc1ccc(NC(=O)CSc2nnc3c(=O)n(-c4ccccc4)ccn23)cc1`, the figures for the Inhibition in the assay with Klebsiella pneumoniae, with Candida albicans and in the assay on Cryptococcus neoformans were 0.2%, 2.88% and -4.81%, respectively.

Take `CCc1nnc2c(=O)n(CC(=O)Nc3ccc(C(C)C)cc3)c3ccccc3n12`: the Inhibition in the assay with Klebsiella pneumoniae is 15.72%; in the assay with Candida albicans, -0.82%; in the assay on Cryptococcus neoformans it was -28.42%.

For the compound `CCCCOc1ccc(-c2cc3c4nnc(SCC(=O)Nc5ccccc5Cl)n4ccn3n2)cc1`, the values for the Inhibition in the assay with Klebsiella pneumoniae, in the assay on Candida albicans and in the assay on Cryptococcus neoformans were 5.58%, 2.9% and -20.67%, respectively.

In the case of `CCc1ccccc1NC(=O)Cn1c(=O)c2nnc(C(C)C)n2c2ccccc21`, the Inhibition is -2.33% in the assay on Klebsiella pneumoniae, 1.4% with Candida albicans and -16.86% with Cryptococcus neoformans.

For the compound `O=C(Cn1nc2c(Oc3ccccc3)nccn2c1=O)Nc1ccc2c(c1)OCO2`, the Inhibition in the assay on Klebsiella pneumoniae is 4.55%; in the assay on Candida albicans it was 2.95%; in the assay with Cryptococcus neoformans, -10%.

On to `COc1cccc(-n2ccn3c(SCc4cccc(Cl)c4)nnc3c2=O)c1`, for which the Inhibition in the assay on Klebsiella pneumoniae is 8.66%; with Candida albicans, 0.25%; in the assay on Cryptococcus neoformans it was -7.39%.

Take `Cc1[nH]c2ccccc2c1C(=O)CSc1nnc2c(=O)n(-c3ccc(F)c(F)c3)ccn12`: the Inhibition is recorded as 14.26% with Klebsiella pneumoniae, 1.72% with Candida albicans and -11.39% in the assay with Cryptococcus neoformans.

For `COc1ccc(-n2ccn3c(-c4ccc([N+](=O)[O-])cc4)nnc3c2=O)cc1`, the Inhibition with Klebsiella pneumoniae is recorded as 13.7%; in the assay with Candida albicans, -0.61%; with Cryptococcus neoformans, -26.2%.

As to `CCc1ccc(NC(=O)Cn2nc3c(Sc4ccccc4)nccn3c2=O)cc1`, the Inhibition in the assay on Klebsiella pneumoniae is 6.05%; with Candida albicans, 4.46%; in the assay with Cryptococcus neoformans it was -8.51%.

As to `COc1ccc(N2CCN(C(=O)Cn3nc4ccc(-c5ccccc5)nn4c3=O)CC2)cc1`, the Inhibition with Klebsiella pneumoniae is 3.53%; with Candida albicans it was -1.43%; in the assay on Cryptococcus neoformans it was -4.25%.

Take `CCCc1nnc2c(=O)n(CC(=O)Nc3ccc4c(c3)OCCO4)c3ccccc3n12`: the Inhibition is -1.14% with Klebsiella pneumoniae, 4.16% in the assay on Candida albicans and -31.27% in the assay on Cryptococcus neoformans.

Take `COc1ccc(N2CCN(C(=O)Cn3nc4c(Oc5ccc(C)cc5)nccn4c3=O)CC2)cc1`: the figures for the Inhibition in the assay with Klebsiella pneumoniae, in the assay with Candida albicans and in the assay on Cryptococcus neoformans were 7.21%, 1.27% and -9.68%, respectively.

For `CCc1ccc(N(Cc2ccccc2F)S(=O)(=O)c2cccn3c(CC)nnc23)cc1`, the Inhibition in the assay with Klebsiella pneumoniae is recorded as 6.04%; with Candida albicans it was 4.59%; with Cryptococcus neoformans it was -5.13%.

On to `Cc1ccc(NC(=O)Cn2nc3ccc(SC(C)C)nn3c2=O)c(C)c1`, for which the Inhibition was 11.09% in the assay with Klebsiella pneumoniae, 2.8% in the assay on Candida albicans and -5.46% with Cryptococcus neoformans.

For the compound `Cc1cccc(Oc2nc3ccccc3n3c(=O)n(CC(=O)NCc4ccco4)nc23)c1C`, the Inhibition is 3.72% in the assay with Klebsiella pneumoniae, 36.74% in the assay on Candida albicans and -27.2% in the assay with Cryptococcus neoformans.

Consider `O=C(Cn1nc2c(SC3CCCCC3)nccn2c1=O)Nc1cccc(Br)c1`, for which the Inhibition is -4.59% in the assay on Klebsiella pneumoniae, 26.25% with Candida albicans and -20.18% in the assay on Cryptococcus neoformans.

For `COc1ccc(NC(=O)Cn2nc3ccc(-c4ccc(Cl)cc4)nn3c2=O)cc1`, the Inhibition in the assay on Klebsiella pneumoniae is 12.68%; in the assay on Candida albicans, 0.32%; in the assay on Cryptococcus neoformans, -12.45%.

Take `COc1cc(NC(=O)CSc2nnc3c(=O)n(-c4cccc(F)c4)ccn23)cc(OC)c1`: the Inhibition is given as 4.95% with Klebsiella pneumoniae, 13.47% in the assay with Candida albicans and -8.34% in the assay with Cryptococcus neoformans.

For the compound `Cc1cc(Br)ccc1NC(=O)Cn1nc2c(SC3CCCCC3)nccn2c1=O`, the Inhibition with Klebsiella pneumoniae is on record as 10.86%; in the assay on Candida albicans, 1.51%; in the assay with Cryptococcus neoformans, -21.25%.

Regarding `Cc1cccc(C)c1NC(=O)CSc1nnc2c3cc(-c4ccccc4)nn3ccn12`, the figures for the Inhibition in the assay on Klebsiella pneumoniae, in the assay with Candida albicans and in the assay on Cryptococcus neoformans were -14.45%, -0.49% and -6.46%, respectively.

With `O=S(=O)(c1cccn2cnnc12)N(Cc1ccc(F)cc1)c1ccc(F)c(F)c1`, the Inhibition in the assay with Klebsiella pneumoniae was 4.99%; in the assay with Candida albicans it was 2.27%; in the assay with Cryptococcus neoformans it was -6.23%.

Take `O=C(CSc1nnc2c(=O)n(-c3ccccc3)ccn12)Nc1ccc2c(c1)OCO2`: the values for the Inhibition in the assay on Klebsiella pneumoniae, in the assay with Candida albicans and with Cryptococcus neoformans were 8.73%, 0.46% and -18.26%, respectively.

On to `CCc1nnc2c(S(=O)(=O)N(Cc3cccc(OC)c3)c3cccc(C)c3)cccn12`, for which the Inhibition with Klebsiella pneumoniae is 0.84%; with Candida albicans, 7.06%; in the assay with Cryptococcus neoformans it was -5.34%.

For `COc1ccc(N2CCN(C(=O)Cn3nc4c(Sc5cccc(C)c5)nccn4c3=O)CC2)cc1`, the Inhibition with Klebsiella pneumoniae is -3.27%; with Candida albicans, 1.08%; in the assay on Cryptococcus neoformans, -17.29%.

With `COc1ccc(CNC(=O)CSc2nnc3c4cc(-c5ccc(C)cc5)nn4ccn23)cc1OC`, the Inhibition in the assay on Klebsiella pneumoniae is recorded as 9.92%; in the assay with Candida albicans, -0.42%; in the assay with Cryptococcus neoformans, -20.85%.

For `Cc1ccc2c(c1)N(C(=O)Cn1nc3ccc(Sc4ccccc4)nn3c1=O)CCO2`, the Inhibition in the assay with Klebsiella pneumoniae was 4.6%; in the assay on Candida albicans it was -1.78%; in the assay with Cryptococcus neoformans, -5.73%.
